Laboratory results published in PubChem BioAssay AID1259249 (Broad Institute, 2017).
The whole screen tested about 86,000 compounds, of which about 220 (0.26%) were called active.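 Rule for the calls: active = mean growth activity at or below -80% and every replicate also at or below -80%; inconclusive = mean at or below -80% but some replicate above -80%; inactive = mean growth activity above -80%.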 The list comes from a sample in which actives are over-represented; it also holds similar structures and randomly drawn compounds.

Assay: C. difficile growth inhibitors, primary screen, HTS (AID 1259249);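 note: 0% = DMSO wells and -100% = levofloxacin 16 µg/mL wells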
Conditions: Clostridium difficile clinical isolate growth, OD600, 24 h; stronger effect = lower value; screened at 16 µg/mL (by protocol)

Growth activity, negative = inhibition, inactive:
C/C=C/c1ccc([C@@H]2[C@H](CO)N(CCC(F)(F)F)C23CN(C(=O)CC)C3)cc1 8.71%
O=C(CC1CC1)N1[C@@H](CO)[C@@H](c2ccccc2)C12CN(S(=O)(=O)c1ccccc1)C2 1.02%
CC(=O)N1CC[C@@H]2[C@H](CO)Nc3ccc(C#Cc4ccccc4F)cc3[C@@H]21 -13.8%
CN(C)CC#Cc1ccc([C@H]2[C@H]3CN(C(=O)c4cccc(F)c4)CC(=O)N3[C@H]2CO)cc1 2.12%
C[C@H]1CN([C@@H](C)CO)C(=O)c2cc(C#CC3CCCC3)cnc2O[C@@H]1CN(C)C(=O)Cc1ccccn1 -9.22%
COc1ccccc1NC(=O)N1CC(=O)N2[C@H](C1)[C@H](c1ccc(C#Cc3ccccc3)cc1)[C@@H]2CO 12.6%
COc1cccc(NC(=O)N[C@H]2C=C[C@H](CC(=O)NCc3ccccn3)O[C@@H]2CO)c1 6.26%
CCC(=O)N1CC(=O)N2[C@@H](CO)[C@H](c3ccc(C#CC4CCCC4)cc3)[C@@H]2C1 -2.43%
COc1ccc2c3c([nH]c2c1)[C@@H](CO)N(Cc1nccs1)CC31CCN(C(=O)C2CCCC2)CC1 1.43%
COc1ccc2c3c(n(C)c2c1)[C@H](CO)N(C(=O)Cc1ccccc1)CC31CCN(C)CC1 -5.17%
COc1ccc(CN(C)C[C@@H]2OCCCC[C@H](C)Oc3ccc(NS(=O)(=O)c4ccc(F)cc4)cc3C(=O)N([C@H](C)CO)C[C@H]2C)cc1 8.17%
COc1ccc2c3c([nH]c2c1)[C@@H](CO)N(C(=O)c1ccccc1)CC31CCN(Cc2cccnc2)CC1 3.57%
COCC(=O)N1[C@H](CO)[C@H](c2ccccc2C2=CCCCC2)[C@@H]1C#N -0.454%
O=S(=O)(N[C@H]1CC[C@@H](CCNS(=O)(=O)c2ccccc2Cl)O[C@@H]1CO)c1ccccc1 -8.16%
O=C(C[C@H]1C[C@@H]2c3cc(NC(=O)C4CCOCC4)ccc3O[C@@H]2[C@H](CO)O1)NCC1CC1 -3.84%
O=C(O)C[C@@H]1CC[C@H](NC(=O)CCN2CCCCC2)[C@H](CO)O1 -9.12%
Cc1noc(C)c1S(=O)(=O)N(C)C[C@@H]1OCCCC[C@@H](C)Oc2ccc(NC(=O)c3ccccc3)cc2C(=O)N([C@H](C)CO)C[C@H]1C 5.17%
COc1ccc(C#Cc2cccc(-c3nc(C(=O)O)cc4c3[C@@H](CCO)N(S(=O)C(C)(C)C)C4)c2)cc1OC (stereo not given in full) -2.07%
CCS(=O)(=O)N1CC(=O)N2[C@H](CO)[C@@H](c3ccc(C#Cc4cccc(F)c4)cc3)[C@@H]2C1 -11.9%
CN(C)C(=O)c1ccc(-c2ccc(C3[C@@H]4CN(C(=O)Nc5ccccc5)C[C@H]3N4)cc2)cc1 (stereo not given in full) 4.58%
COc1ccc2c3c(n(C)c2c1)[C@@H](CO)N(C(=O)Nc1ccccc1F)CC31CCN(C(=O)c2ccccc2F)CC1 -1.72%
COc1ccccc1C(=O)N1C[C@H]2[C@@H](c3ccccc31)[C@H](CO)N2C(=O)C1CC1 -5.43%
COc1ccc(-c2ccc3c(c2)[C@@H]2[C@@H](CCN2C(=O)NC2CCCC2)[C@@H](CO)N3C)cc1 -8.11%
C[C@H](NC(=O)[C@@H]1[C@@H](CO)[C@@H]2Cn3c(ccc(-c4cccc(F)c4)c3=O)[C@@H]2N1C)c1ccccc1 -2.53%
CO[C@H]1CN(C)C(=O)c2cc(NS(=O)(=O)c3ccccc3C)ccc2OC[C@@H](C)NC[C@@H]1C -1.27%
CO[C@H]1CN(C)C(=O)c2cc(NC(=O)C3CC3)ccc2OC[C@H](C)N(Cc2ccccc2)C[C@H]1C -3.86%
O=C(NC1Cc2ccccc2C1)[C@@H]1[C@@H](CO)[C@@H]2Cn3c(ccc(C4=CCCC4)c3=O)[C@H]1N2CC1CC1 -0.745%
COc1ccc2c3c(n(C)c2c1)[C@@H](CO)N(C(=O)CN1CCOCC1)CC31CCN(Cc2ccncc2)CC1 -2.85%
CCCNC(=O)N1CC2(CCN(Cc3ccc(F)cc3)CC2)c2c([nH]c3cc(OC)ccc23)[C@@H]1CO -2.16%
O=C(c1cccc(F)c1)N1CC[C@@H]2[C@H](CO)Nc3ccc(C#Cc4ccccc4)cc3[C@@H]21 0.292%
CCN1[C@@H]2c3cccc(=O)n3C[C@H]1[C@H](CO)[C@H]2C(=O)NC1Cc2ccccc2C1 -3.73%
COCC(=O)N1CC(=O)N2[C@H](C1)[C@@H](c1ccc(C#Cc3cccc(OC)c3)cc1)[C@@H]2CO -20.7%
CCCNC(=O)N1CC2(C1)[C@@H](c1ccccc1)[C@@H](CO)N2C(=O)CC1CC1 -0.374%
O=C(C1CCC1)N1C[C@H]2[C@@H](c3ccccc31)[C@H](CO)N2C(=O)Nc1cccc(F)c1 -2.73%
Cc1ccc(-c2ccc3c(c2)O[C@H](CN(C)C(=O)CC2CC2)[C@@H](C)CN([C@H](C)CO)S3(=O)=O)cc1 3.19%
COCCNC(=O)C[C@H]1CC[C@@H]2[C@@H](COc3ccc(NC(=O)C4CCOCC4)cc3C(=O)N2C)O1 -4.68%
CN(C)CC(=O)N1[C@H](C(=O)NC2CCC2)[C@@H](CO)[C@@H]2Cn3c(ccc(-c4ccc(F)cc4)c3=O)[C@@H]21 -0.849%
O=C(C[C@H]1C=C[C@H](NC(=O)Nc2cc(F)ccc2F)[C@@H](CO)O1)NCc1ccccn1 -1.08%
C[C@@H]1CCCCO[C@@H](CN(C)C(=O)Nc2ccc3c(c2)OCO3)[C@H](C)CN([C@H](C)CO)C(=O)c2cc(NC(=O)CCCN(C)C)ccc2O1 5.23%
C[C@@H]1CCCCO[C@@H](CN(C)C(=O)NC2CCCCC2)[C@H](C)CN([C@H](C)CO)C(=O)c2cc(NC(=O)Nc3cccc4ccccc34)ccc2O1 2.69%
